The record followed here is PubChem BioAssay (Tox21).

Records with an inconclusive call do not appear. Calls of active or inactive are those of the source. Calls come from the whole dose curve; as a rule, active = well fitted activation curve with a large enough effect in the signal ratio in the repeat runs (not every such curve was filed as active); inconclusive = weak or mixed curves; inactive = flat fitted curve, though single readings scatter; the % refers to the signal ratio.
% is set by controls: 0 for no effect and ±100 for the full control effect.

The nature of the assay: qHTS assay to identify small molecule agonists of H2AX (AID 1224845). The note with it: CHO-K1 phospho-H2AX Ser139 HTRF, 3 h; series mostly up to 154 µM; activation (H2AX phosphorylation): at the top concentration. From the text:
National Center for Advancing Translational Sciences [NCATS]
NIH Chemical Genomics Center [NCGC]
U.S. Environmental Protection Agency [EPA]
National Institutes of Environmental Health Sciences [NIEHS]
National Toxicology Program [NTP]
U.S. Food and Drug Administration [FDA]
HTRF phospho-H2AX (Ser139) assay (Cisbio Bioassays, US) enables the quantitative detection of the histone variant H2AX when phosphorylated on serine 139. When double-stranded DNA breaks, either by ionizing radiation or endogenous physiological processes, H2AX becomes phosphorylated at Ser139. This phospho-Ser139 serves as a sensitive biomarker for the detection of such breaks, localizing the site of DNA repair. So, HTRF phospho-H2AX Ser139 is a pertinent assay to study genome stability, the cell cycle, DNA repair, and it serves as a biomarker for cancer, and to understand aging. Wild type CHO-K1 cells were used to identify the inducers of Phospho-H2AX Ser 139 from the Tox21 10K compound collections.
Tox21 Assay Protocol Summary:
The CHO-K1 cells suspended in culture medium containing 10% FBS were dispensed at 1000 cells/ 3 ul/well in 1536-well white wall/solid bottom plates (Greiner Bio-One North America, NC) using a Multidrop Combi (Thermo Fisher Scientific Inc., Waltham, MA). After the assay plates were incubated at 37C overnight, 23 nl of compounds at 15 concentrations (from 5-48 columns) or positive control (from 1 to 4 columns) were transferred to the assay plates using a Pintool station (Wako, San Diego, CA) into each well resulting in a final DMSO concentration of 0.76%. After 3hr incubation at 37C, 1 uL/well Supplemented Lysis buffer (diluted 100 fold blocking reagent in lysis buffer) (HTRF Phospho-H2A.X (S139) Assay kit from Cisbio US Inc., Bedford, MA) was added using a Flying Reagent Dispenser (FRD) (Aurora Discovery, CA). After 10sec spin at 1000 rpm in a plate centrifuge, the assay plates were incubated at room temperature for 30 min. Then followed by the addition of 1 uL/well detection buffer (containing a mixture of two antibodies, one labeled with cryptate, Anti pH2AX (S139)-K and another labeled with d2, Anti H2AX-d2) using FRD. After incubation at room temperature for 24 hr, the time resolved fluorescence at excitation 320 nm and emissions at 665 nm and 620 nm was measured using an Envision plate reader (PerkinElmer, Waltham, MA).
For the compound `O=C(c1ccccc1)c1cccc(O)c1`, the “activation (H2AX phosphorylation)” value is -0.663% (inactive).

Regarding `CCCCCCCCCCCCCCCC/C=C/C1CC(=O)OC1=O` (stereo not given), the “activation (H2AX phosphorylation)” value was -0.424% [at 70.9 µM] (inactive).

Turning to `Cc1ccc2ccccc2n1`, the “activation (H2AX phosphorylation)” value is 1.3% (inactive).

`Cc1cc(C)c(N)c(Cl)c1`: the “activation (H2AX phosphorylation)” value is 0.263% (inactive).

As for `COC(=O)C(c1ccccc1Cl)N1CCc2sccc2C1` (stereo not given), the “activation (H2AX phosphorylation)” value is -1.72% [at 70.9 µM] (inactive).

Consider `CN1CCN(C(=O)C2CCCCC2)CC1`, for which the “activation (H2AX phosphorylation)” value is -2.03% [at 70.9 µM] (inactive).

As to `CCCCN=C(N)N=C(N)N`, the “activation (H2AX phosphorylation)” value is -0.256% [at 70.9 µM] (inactive).

In the case of `COc1cc2nc(N3CCN(C(=O)C4CCCO4)CC3)nc(N)c2cc1OC` (stereo not given), the “activation (H2AX phosphorylation)” value is 0.693% [at 70.9 µM] (inactive).

`Cc1ccc(S(=O)(=O)NC(=O)NN2CC3CCCC3C2)cc1` (stereo not given): the “activation (H2AX phosphorylation)” value is -2.68% [at 70.9 µM] (inactive).

As for `C=CCN1CCc2nc(N)sc2CC1`, the “activation (H2AX phosphorylation)” value is -1.1% [at 70.9 µM] (inactive).

Turning to `CC(C)(C)C(=O)NCCCC(=O)O`, the “activation (H2AX phosphorylation)” value is 0.423% [at 70.9 µM] (inactive).

As to `CC(=O)Oc1ccc(C(C)=O)cc1`, the “activation (H2AX phosphorylation)” value is -3.33% (inactive).

On to `Cc1ccccc1C#N`, for which the “activation (H2AX phosphorylation)” value was -0.005% (inactive).

Regarding `O=Cc1ccc(C(=O)O)cc1`, the “activation (H2AX phosphorylation)” value is 1.6% (inactive).

As to `C[n+]1ccccc1/C=N/O`, the “activation (H2AX phosphorylation)” value was -0.141% [at 70.9 µM] (inactive).

As to `COCCCOc1cc(C[C@@H](C[C@H](N)[C@@H](O)C[C@H](C(=O)NCC(C)(C)C(N)=O)C(C)C)C(C)C)ccc1OC`, the “activation (H2AX phosphorylation)” value is -0.478% [at 70.9 µM] (inactive).

For `C=CCCCCCCCCOC(C)=O`, the “activation (H2AX phosphorylation)” value is -1.41% (inactive).

Regarding `O=CN1CCCCC1`, the “activation (H2AX phosphorylation)” value was 1.35% (inactive).

With `CCCCS`, the “activation (H2AX phosphorylation)” value was -0.296% (inactive).

With `CC(C)(O)c1ccc(C(C)(C)O)cc1`, the “activation (H2AX phosphorylation)” value is 1.76% (inactive).

For `CCC(C)(C)C`, the “activation (H2AX phosphorylation)” value is 2.68% (inactive).

As to `C[C@@H]1CCC[C@H](C)N1CCCC(O)(c1ccccc1)c1ccccn1` (stereo not given in full), the “activation (H2AX phosphorylation)” value was -1.28% [at 70.9 µM] (inactive).

Turning to `CCCc1ncc(C(=O)O)s1`, the “activation (H2AX phosphorylation)” value was -6.01% [at 70.9 µM] (inactive).

For `CNC(=O)c1c(I)c(NC(C)=O)c(I)c(C(=O)O)c1I`, the “activation (H2AX phosphorylation)” value is -1.95% [at 70.9 µM] (inactive).

As to `CCC(C)SSC(C)CC` (stereo not given), the “activation (H2AX phosphorylation)” value was -2.64% (inactive).

As to `C[C@@H]1CC[C@@]2(OC1)O[C@H]1C[C@H]3[C@@H]4CC[C@H]5C[C@@H](O)CC[C@]5(C)[C@H]4CC(=O)[C@]3(C)[C@H]1[C@@H]2C`, the activation (H2AX phosphorylation) is 0.205% [at 14 µM] (inactive).

Take `O=S(=O)(O)CC(O)CCl` (stereo not given): the “activation (H2AX phosphorylation)” value is 1.02% (inactive).

For `CCc1ccc(CC)cc1`, the “activation (H2AX phosphorylation)” value was -3.36% (inactive).

As to `C=COCCCCO`, the “activation (H2AX phosphorylation)” value is 0.52% (inactive).

Take `CC(C)(C)C(=O)CCc1ccc(Cl)cc1`: the “activation (H2AX phosphorylation)” value was 1.45% (inactive).

With `C=CC(=O)OCCOCCOCC`, the “activation (H2AX phosphorylation)” value is 4.15% (inactive).

On to `COc1ccc(Cl)cc1C`, for which the “activation (H2AX phosphorylation)” value was -0.388% (inactive).

In the case of `NNC(=O)CCCCC(=O)NN`, the “activation (H2AX phosphorylation)” value was -0.968% (inactive).

Take `O=C(O)CCC(=O)Nc1ccc(S(=O)(=O)Nc2nccs2)cc1`: the “activation (H2AX phosphorylation)” value is -3.56% [at 70.9 µM] (inactive).

Take `COC(=O)c1ccc(C(=O)O)cc1`: the “activation (H2AX phosphorylation)” value was -0.12% (inactive).

As for `CC12CCCC=C1C(=O)OC2=O` (stereo not given), the “activation (H2AX phosphorylation)” value is -2.08% (inactive).

`CCCCN(CCCC)CCCCCCN(CCCC)CCCC`: the “activation (H2AX phosphorylation)” value was -0.142% (inactive).

In the case of `C=C(C)C(=O)OCCCC`, the “activation (H2AX phosphorylation)” value was 0.0063% (inactive).

As to `CC(C)C[P+](C)(CC(C)C)CC(C)C`, the “activation (H2AX phosphorylation)” value is -0.0627% (inactive).

`CC(C)(C)NCC(O)COc1cccc2c1CCC(=O)N2` (stereo not given): the “activation (H2AX phosphorylation)” value is 0.424% [at 70.9 µM] (inactive).
